mut p53 SMM: binders of human mutant p53, primary screen, biochemical, small molecule microarray, anti-GST fluorescence. mutant tumor protein p53 (GST-tagged), Homo sapiens. small molecule microarray binding. calls only. 17,000 compounds, 0.4% hits. AID 624136, 2012;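 active = compounds whose four printed spots each glow above background more than chance allows, each with a p-value under 7%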
STAT3 binder: STAT3 binders, primary screen, biochemical, small molecule microarray, single point, set 2; His-STAT3 binding, anti-His fluorescence; calls only; 17,000 compounds, 0.2% hits; AID 624138, 2012;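 active = compounds whose four printed spots each show fluorescence over background unusually high for their array block, chance value under 7%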
NFkB binder: binders of NF-kB p50 subunit, primary screen, biochemical, small molecule microarray, anti-His fluorescence. 17,000 compounds, 1.3% hits. anti-His fluorescence binding. calls only. AID 624139, 2012;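 active = spot fluorescence over background significantly raised, with a chance value under 7% in all four replicate spots of the compound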;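 also: probe protein is his-tagged human p50 processed subunit at 1 µg/ml; raw spot fluorescence signals with no normalization applied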
c-Myc SMM: binders of human c-Myc, primary screen, biochemical, small molecule microarray, anti-His fluorescence. Myc proto-oncogene protein (Homo sapiens), P01106. His-c-Myc binding. calls only. 17,000 compounds, 1.5% hits. AID 624141, 2012;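 active = spot fluorescence over background with P-value below 7% in all four replicate spots, showing protein binding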;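 also: score is binary with 100 for all four spots passing and 0 otherwise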
Target sequence (P01106 whole entry, looked up): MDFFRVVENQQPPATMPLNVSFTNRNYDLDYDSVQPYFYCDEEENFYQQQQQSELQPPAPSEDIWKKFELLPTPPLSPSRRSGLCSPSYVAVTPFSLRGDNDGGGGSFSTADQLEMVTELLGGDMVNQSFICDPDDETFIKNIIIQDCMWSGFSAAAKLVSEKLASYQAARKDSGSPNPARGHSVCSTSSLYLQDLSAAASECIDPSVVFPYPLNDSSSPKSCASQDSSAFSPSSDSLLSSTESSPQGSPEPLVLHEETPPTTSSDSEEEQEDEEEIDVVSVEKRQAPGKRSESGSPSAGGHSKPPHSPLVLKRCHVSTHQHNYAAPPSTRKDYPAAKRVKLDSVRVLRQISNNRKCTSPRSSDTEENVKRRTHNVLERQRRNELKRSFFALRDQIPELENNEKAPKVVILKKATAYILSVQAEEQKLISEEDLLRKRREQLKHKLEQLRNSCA
Starred values were filed as active, the others as inactive. This is a sample that favours compounds with a hit; in the whole collection about 2.4% have one here.

C[C@H]1CCCCO[C@@H](CN(C)Cc2ccccc2)[C@@H](C)CN([C@@H](C)CO)C(=O)c2cc(NC(=O)Nc3ccc4c(c3)OCO4)ccc2O1 was read as mut p53 SMM inactive, STAT3 binder inactive, NFkB binder inactive and c-Myc SMM inactive.
For CC(C)=CCc1c(O)c(CC=C(C)C)c2c(c1O)C(=O)CC(c1ccccc1)O2 (configuration not stated) the results were mut p53 SMM inactive, STAT3 binder inactive, NFkB binder inactive and c-Myc SMM active.
C[C@@H]1CCCCO[C@@H](CN(C)C(=O)Nc2ccc(C(F)(F)F)cc2)[C@@H](C)CN([C@H](C)CO)C(=O)c2cc(NS(C)(=O)=O)ccc2O1 was read as mut p53 SMM inactive, STAT3 binder inactive, NFkB binder inactive and c-Myc SMM inactive.
For CC(C)NC(=O)Nc1ccc2c(c1)C(=O)N([C@@H](C)CO)C[C@@H](C)[C@H](CN(C)Cc1ccccc1)OCCCC[C@H](C)O2 the results were mut p53 SMM inactive, STAT3 binder inactive, NFkB binder active and c-Myc SMM active.
Screening CC1=C(/C=C/C(C)=C\C=C\C(C)=C\C(=O)Nc2ccc(O)cc2)C(C)(C)CCC1 returned mut p53 SMM inactive, STAT3 binder inactive, NFkB binder inactive and c-Myc SMM inactive.
`Cn1nnnc1SCCNC/C=C/c1ccccc1` gave mut p53 SMM inactive, STAT3 binder inactive, NFkB binder inactive and c-Myc SMM active.
`C[C@H](CO)N1C[C@H](C)[C@@H](CN(C)S(=O)(=O)c2ccc(F)cc2)OCCCC[C@H](C)Oc2ccc(NC(=O)Nc3ccc(C(F)(F)F)cc3)cc2C1=O` gave mut p53 SMM inactive, STAT3 binder inactive, NFkB binder active and c-Myc SMM inactive.
C[C@@H]1CCCCO[C@H](CN(C)C(=O)CCC(F)(F)F)[C@@H](C)CN([C@@H](C)CO)C(=O)c2cc(NC(=O)CCC(F)(F)F)ccc2O1 was read as mut p53 SMM inactive, STAT3 binder inactive, NFkB binder inactive and c-Myc SMM inactive.
Screening C[C@H](CO)N1C[C@H](C)[C@@H](CN(C)CC2CC2)Oc2c(NC(=O)Nc3ccc(C(F)(F)F)cc3)cccc2C1=O returned mut p53 SMM inactive, STAT3 binder inactive, NFkB binder inactive and c-Myc SMM inactive.
`CC12C=CC(=O)C=C1CCC1C2=CCC2(C)C1CC[C@@H]2C(=O)CN1CCN(c2cc(N3CCCC3)nc(N3CCCC3)n2)CC1` (some centres not stated) gave mut p53 SMM inactive, STAT3 binder inactive, NFkB binder inactive and c-Myc SMM active.
`COc1cc2c(cc1OC)CN(C(=O)[C@H]1[C@@H]3C(=O)O[C@@H](c4ccccc4)[C@@H](c4ccccc4)N3[C@@H](c3ccc(OCCO)cc3)[C@]13C(=O)Nc1ccc(C#CC4=CCCCC4)cc13)CC2` gave mut p53 SMM inactive, STAT3 binder inactive, NFkB binder active and c-Myc SMM inactive.
CC(=O)OCC1=CCCC2[C@@]1(C)CC[C@@H](C)[C@]2(C)CCC(C)CC(=O)O (some centres not stated) was read as mut p53 SMM inactive, STAT3 binder inactive, NFkB binder inactive and c-Myc SMM inactive.
For C[C@@H]1CN([C@H](C)CO)C(=O)Cc2cc(NC(=O)Nc3cccc4ccccc34)ccc2O[C@@H]1CN(C)C(=O)Nc1cccc2ccccc12 the results were mut p53 SMM inactive, STAT3 binder inactive, NFkB binder active and c-Myc SMM active.
`COC(=O)c1c(NC(=O)CSc2nnc3ccccn23)sc(C)c1C` gave mut p53 SMM inactive, STAT3 binder inactive, NFkB binder inactive and c-Myc SMM inactive.
C[C@@H]1CN([C@H](C)CO)C(=O)c2cccc(NC(=O)Nc3ccc(C(F)(F)F)cc3)c2O[C@H]1CN(C)CC1CC1 was read as mut p53 SMM inactive, STAT3 binder active, NFkB binder inactive and c-Myc SMM inactive.
For C[C@@H]1CN([C@H](C)CO)C(=O)c2cc(N(C)C)ccc2O[C@@H](C)CCCCO[C@@H]1CN(C)Cc1ccccc1 the results were mut p53 SMM active, STAT3 binder active, NFkB binder inactive and c-Myc SMM inactive.
For COc1ccc(S(=O)(=O)Nc2cccc3c2O[C@H](CN(C)Cc2ccc(C(F)(F)F)cc2)[C@@H](C)CN([C@@H](C)CO)C3=O)cc1 the results were mut p53 SMM inactive, STAT3 binder inactive, NFkB binder inactive and c-Myc SMM inactive.
Screening COc1ccc(OC)c(NC(=O)CSc2nnnn2C)c1 returned mut p53 SMM inactive, STAT3 binder inactive, NFkB binder inactive and c-Myc SMM inactive.
O=C(O)CCCC(=O)Nc1ccc(Br)cc1C(=O)O was read as mut p53 SMM inactive, STAT3 binder inactive, NFkB binder active and c-Myc SMM active.
Screening O=C(O)CNS(=O)(=O)c1cc(Cl)c(Cl)cc1Cl returned mut p53 SMM active, STAT3 binder inactive, NFkB binder active and c-Myc SMM active.
Screening O=C1O[C@@H](c2ccccc2)[C@@H](c2ccccc2)N2[C@@H](c3ccc(O)cc3)[C@]3(C(=O)Nc4ccc(C#CCCO)cc43)[C@@H](C(=O)N3CCCCCCC3)[C@H]12 returned mut p53 SMM inactive, STAT3 binder inactive, NFkB binder inactive and c-Myc SMM inactive.
`COc1ccc(NC(=S)NCCn2cc(Br)cn2)cc1OC` gave mut p53 SMM inactive, STAT3 binder inactive, NFkB binder inactive and c-Myc SMM inactive.
O=C(CC1C(=O)N(c2ccc(F)cc2)C(=S)N1CCN1CCOCC1)Nc1ccc(F)cc1 (configuration not stated) was read as mut p53 SMM inactive, STAT3 binder inactive, NFkB binder inactive and c-Myc SMM inactive.
COc1cc(-c2nc3sc4c(c3c(=O)[nH]2)CCCC4)cc(Br)c1OCC(=O)O was read as mut p53 SMM inactive, STAT3 binder inactive, NFkB binder active and c-Myc SMM active.

Screening results: PubChem, Broad Institute
